From PubChem BioAssay (NCATS)
Results filed as inconclusive are left out. Unmarked numbers belong to inactive results. Activity calls are given as the source filed them. Calls come from the whole dose curve; as a rule, active = well fitted curve in the direction sought with a large enough effect; inconclusive = small, poorly fitted or top-dose-only effect, or another doubt; inactive = no such curve, though single readings can be large or run the other way. Bridge positions count the residues as written; N and C are the ends. Square brackets hold non-standard residues; d marks the D form. Side chains are listed from the residue outwards. Peptide text beside a SMILES is read from it. * marks the point of attachment. Phg(4-OMe) = COc1ccc([C@H](N)C(=O)O)cc1; d(aIle) = CC[C@H](C)[C@@H](N)C(=O)O; d(aThr) = C[C@@H](O)[C@@H](N)C(=O)O; NMeF = CN[C@@H](Cc1ccccc1)C(=O)O; Isobutyryl = CC(C)C(=O)*

Assay: HPAF-II 12hr Apoptosis Induction qHTS against the NCATS CANVASS Library (AID 1347358); for caspase activation: 0% is about no effect
Settings: HPAF-II caspase-3/7 Caspase-Glo luminescence; series mostly up to 46.1 µM; caspase activation: at the top concentration
In short: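 Caspase-3/7 activation by DEVD-substrate luminescence (Caspase-Glo 3/7, 15 min, room temperature) after a 12-hour compound exposure in 11 concentrations, of HPAF-II pancreatic cells seeded at 500/well in DMEM with 10% FBS.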
Potency is the fitted concentration of half-maximal effect.

SMILES | caspase activation | Potency
CC(C)=CCC[C@]12c3cc4c(cc3CC[C@@]1(C)[C@H](C)CC[C@@H]2O)[nH]c1ccccc14 | 4.1% | 
C/C=C/C1C=CC2CC(C)CC(C)C2C1C(=O)CC(=O)NC(CO)C/C=C/CCCCC (stereo not drawn) | 8.8% | 
C=C1CC[C@@H](Br)C(C)(C)[C@]12CC=C(C)C(=O)C2 | -2.39% | 
C=CC(CCCCC)C1C(=O)NC(=O)C1C(=O)C1C(/C=C/C)C=CC2CC(C(=O)O)CC(C)C21 (stereo not drawn) | -1.11% | 
COc1cc(/C=C/C(=O)OC[C@@H](Cc2ccc(O)c(OC)c2)[C@@H](COC(=O)/C=C/c2ccc(O)c(OC)c2)Cc2ccc(O)c(OC)c2)ccc1O |  | 11.8 µM (active)
C=C[C@@]1(C)CC[C@@H]([C@H](C)C(=O)/C=C/C(C)(C)O)O1 | 3.65% | 
O=C1CC2OCC=C3CN4C5CC3C2[C@@H]2N1c1ccccc1[C@]52C[C@@H]4C1=C[C@H]2C3CC4N(CC[C@@]45c4ccccc4N(C1=O)[C@@H]25)C/C3=C/CO (stereo partly drawn) | 13% | 
C=C1CC[C@@H](O[C@H]2C[C@@](O)([C@H](C)NC(=O)c3[nH]c(C)c(Cl)c3Cl)[C@H](O)[C@@H](C)O2)[C@@H]2C=C[C@H](C)C(/C(O)=C3/C(=O)[C@H](C(C)C)N([C@@H]4O[C@H](C)[C@H](OC(N)=O)[C@H](OC(C)=O)[C@@H]4OC)C3=O)[C@@H]12 (stereo partly drawn) | -1.36% | 
CC[C@H](C)[C@H]1NC(=O)[C@@H](NC(=O)C(C)C)[C@@H](C)OC(=O)[C@H](COC(=O)CNC(C)=O)NC(=O)[C@@H]([C@@H](C)O)NC(=O)[C@H](Cc2ccccc2)N(C)C(=O)[C@H](c2ccc(OC)cc2)NC1=O (Isobutyryl-T[d(aIle)][Phg(4-OMe)][NMeF][d(aThr)]S([Gly-Ac]); ester 1-C) | -0.396% | 
C=C(C)CC[C@H](Cc1c(O)cc(O)c2c1O[C@H](c1ccc(O)cc1)CC2=O)C(=C)C | -1.17% | 
COc1c(O)cc2c(c1O)C(=O)c1c(coc1C)C2=O | 1.79% | 
C[C@]12CC[C@]3(C1)[C@H](CC2=O)C[C@@H](OC(=O)c1ccccc1)[C@H]1[C@](C)(C(=O)O)CCC[C@@]13C | -3.22% | 
Cc1occ2c1C(=O)c1c(cc(O)c(O)c1O)C2=O | 5.54% | 
COc1ccc2[nH]c3c(c2c1)CCN1C[C@H]2C[C@@H](OC(=O)c4cc(OC)c(OC)c(OC)c4)[C@H](OC)[C@@H](OC)[C@H]2C[C@H]31 | 5.01% | 
C=C[C@](Cl)(CBr)CCC=C(C)C | 4.83% | 
CC(=O)O[C@H]1c2ccccc2-c2c3c(cc4c2[C@@H]1N(C(C)=O)CC4)OCO3 | -5.17% | 
C=CC(CCCCC)C1C(=O)NC(=O)C1C(=O)C1C2C(C)CC(C(=O)O)CC2CC1(O)C(=O)/C=C/C (stereo not drawn) | 3.72% | 
O[C@H]1c2ccccc2-c2c3c(cc4c2[C@@H]1NCC4)OCO3 | 3.14% | 
C[C@]12CCC[C@](C)(C(=O)O)[C@@H]1CC[C@@]1(C)c3cocc3CC[C@H]21 | -0.81% | 

SMILES | caspase activation | Potency
COc1cc(C2OCC3C(c4ccc(O)c(OC)c4)OCC23)ccc1O (stereo not drawn) | 6.04% [at 9.19 µM] | 
C[n+]1cc2cc(C(N)=O)[nH]c3c(=N)c(Cl)c(N)c1c23 | -5.2% | 
COc1cc2c(c(O)c1O)C(=O)c1c(coc1C)C2=O | -6.68% | 
CCC(=O)N[C@@H](C[C@H](C)C(Cl)(Cl)Cl)C(=O)N1C(=O)C=C(OC)[C@@H]1CC(C)C | 0.955% | 
O=c1cc(-c2ccc(O)c(O)c2)oc2cc(O[C@@H]3O[C@H](CO)[C@@H](O)[C@H](O)[C@H]3O)cc(O)c12 | 2.46% | 
C/C1=C/[C@@H](C)[C@H](O)[C@@H](O)/C=C/CC/C=C/C(=O)O[C@@H]1[C@H](C)C(=O)CCCC1CC(=O)NC(=O)C1 | 4.46% | 
CN1CC[C@]2(c3cccc4c3N[C@H]3N(C)CC[C@@]43[C@]34CCN(C)[C@H]3Nc3ccccc34)c3ccccc3N[C@H]12 | -2.45% | 
CC[C@H]1[C@H](C)[C@H](c2cc(OC)c(OC)cc2OC)[C@@H](C)[C@H](c2cc(OC)c(OC)cc2OC)[C@@]12C=C(OC)C(=O)C=C2OC | 1% | 
CC(=O)Oc1cc2c(c(OC(C)=O)c1C1CCc3cc(Cl)c(Cl)n31)C(=O)n1c-2cc(Cl)c1Cl (stereo not drawn) | 4.95% | 
COc1cc2c(cc1OC)[C@@H](c1ccc3c(c1)OCO3)C(C)C(C)C2=O (stereo partly drawn) | -1.96% | 
C/C=C(/C)c1c(Cl)c(O)c(C)c2c1Oc1c(Cl)c(O)c(Cl)c(C)c1C(=O)O2 | 2.4% | 
CC(C)C[C@@H]1c2c(O)c(C=O)c(O)c(C=O)c2O[C@]2(C)C=C[C@@H](C(C)C)C[C@H]12 | 5.02% | 
C/C=C(/C)c1cc(O)c(C)c2c1Oc1cc(O)cc(C)c1C(=O)O2 | -1.64% | 
CC(C)[C@]12CC[C@@]3(C)[C@H](C)CC[C@H](O)[C@@]3(CC1)c1cc3c(cc12)[nH]c1ccccc13 | -0.958% | 
C[C@H]1C=C[C@H]2CCCC[C@@H]2[C@H]1C(=O)[C@H]1CC2=C(C(=O)O)CCN2C1=O | 6.51% | 
C/C=C(/C)c1c(Cl)c(OC)c(C)c2c1Oc1c(Cl)c(O)c(Cl)c(C)c1C(=O)O2 | -2.6% | 
C/C(=C\CC[C@@H](C)[C@H]1CC[C@]2(C)C3=CCC4C(C)(C)[C@@H](O)C[C@@H](O)[C@]4(C)C3[C@H](O)C[C@@]12C)CO (stereo partly drawn) | 9.38% | 
COC12OC1(C13OC1(OC)C(=O)c1cc4cc(C)oc(=O)c4c(O)c1C3O)C(O)c1c(cc3cc(C)oc(=O)c3c1O)C2=O (stereo not drawn) | -3.11% | 
CO[C@H]1[C@@H](OC(=O)/C(C)=C\[C@@H]2O[C@@H]2[C@H]2O[C@H]2C)[C@H](O)[C@H](OCC23C[C@@H]4[C@H](C)CC[C@H]4C4(C=O)CC2C=C(C(C)C)C34C(=O)O)O[C@@H]1C (stereo partly drawn) | 0.678% | 
